The record followed here is PubChem BioAssay AID434970 (Sanford-Burnham Center for Chemical Genomics, 2010).

Screen size: about 11,000 compounds; about 310 (2.8%) were called active. Rule as the data show it: active = activity change below about -85%; inactive = the rest. The list comes from a sample in which actives are over-represented; it also holds similar structures and randomly drawn compounds.

The test system of this experiment is intestinal alkaline phosphatase [Mus musculus]. The experiment in a line: activators of mouse IAP, confirmation, biochemical, luminescence, single concentration (AID 434970). To be noted: purified mouse IAP, CDP-Star luminescence, 30 min, at 10 µM; activation factor: measured here: IAP activation factor, stronger effect = higher value; activity change, negative = activation: stronger effect = lower value.
`CSc1cccc(NC(=O)C2CCN(S(=O)(=O)c3ccc(F)cc3)CC2)c1`: the activation factor was 1.98 and the activity change, negative = activation was -97.7% (active).
On the same counts, the results for `CCOC(=O)C1=C(C)OC(N)=C(C#N)C1c1cc2cc(C)ccc2nc1N1CCCCC1` (centres undefined) are 1.02 and -1.65% (inactive).
On the same counts, the results for `Cc1ccc2[nH]c3c(N4CCN(Cc5ccccc5)CC4)ncnc3c2c1` are 1.25 and -24.6% (inactive).
For the compound `O=C(Nc1ccccc1)Nc1cccc2ccccc12`, the activation factor came out at 1.79 and the activity change, negative = activation was -78.8% (inactive).
In the case of `CCCN(/C=N/c1sc2c(c1C#N)CCCCC2)CCC`, the activation factor was 0.953 and the activity change, negative = activation was 4.7% (inactive).
On the same counts, the results for `CCOc1ccc(C(=S)N2CCCC2)cc1` are 0.949 and 5.1% (inactive).
On the same counts, the results for `Cc1ccc(C)c(CN2CCC(n3nccc3NC(=O)CCCc3ccccc3)CC2)c1` are 2.31 and -131% (active).
On the same counts, the results for `CC1(C)CC(=O)C2=C(C1)N=c1s/c(=C/c3ccc(F)c(F)c3)c(=O)n1C2c1ccc(F)cc1` (centres undefined) are 0.856 and 14.4% (inactive).
Consider `Cc1ccc(N/C(N)=N/c2nc(C)cc(N3CCCCC3)n2)c(C)c1`, for which the activation factor is 4.22 and the activity change, negative = activation is -322% (active).
Regarding `Cc1c(Cl)cccc1NC(=S)NCc1ccccc1`, the activation factor came to 1.04 and the activity change, negative = activation is -4% (inactive).
As to `COc1cccc(NC(=O)COC(=O)c2cc(S(=O)(=O)N3CCOCC3)ccc2C)c1`, the activation factor turned out to be 0.964 and the activity change, negative = activation is 3.65% (inactive).
On the same counts, the results for `COC(=O)[C@H](C)N(Cc1ccc(Cl)c(Cl)c1)S(=O)(=O)CCNC1CCCC1` are 0.943 and 5.7% (inactive).
On the same counts, the results for `CC(C)(C)c1n[nH]c(=S)n(N)c1=O` are 1.04 and -4.25% (inactive).
On the same counts, the results for `CC[C@]12c3[nH]c4ccc(Cl)cc4c3CCN1C(=O)[C@@H](CC(=O)NCC13CC4CC(CC(C4)C1)C3)C[C@@H]2C(=O)N1CCN(C(=O)c2ccco2)CC1` are 1.1 and -9.55% (inactive).
Turning to `CCCCOC(=O)c1ccc(NC(=O)Nc2ccc(OC)c(OC)c2)cc1`, the activation factor amounted to 1.64 and the activity change, negative = activation was -63.5% (inactive).
On the same counts, the results for `CCc1ccc(NC(=S)NC2CC3CCCC(C2)N3Cc2ccccc2)cc1` (centres undefined) are 2.7 and -170% (active).
On the same counts, the results for `CCCCNC(=O)Nc1ccc2c(c1)N(C)C(=O)c1ccccc1S2` are 2.25 and -124% (active).
With `C=CCc1cc(Cl)ccc1OC(=O)Nc1cccc(Cl)c1`, the activation factor came to 2.05 and the activity change, negative = activation is -105% (active).
On the same counts, the results for `COc1ccc(Cl)cc1NC(=O)C1CCCO1` (centres undefined) are 0.924 and 7.6% (inactive).
On the same counts, the results for `CCOCCCNC(=O)c1ccccc1SCC` are 1.04 and -4% (inactive).
On the same counts, the results for `Cc1ccc(C)c(CN2CCC(CNC(=O)Nc3ccc(C)c(C)c3)CC2)c1` are 2.21 and -121% (active).
For the compound `CCOC(=O)c1cccc(NC(=O)CCS(=O)(=O)c2cccs2)c1`, the activation factor was determined as 1.01 and the activity change, negative = activation was -0.85% (inactive).
As for `Cc1nn(C/C(C#N)=N\O)c(C)[n+]1N`, the activation factor is 0.961 and the activity change, negative = activation is 3.9% (inactive).
On the same counts, the results for `O=C(CCS(=O)(=O)c1cccc2nonc12)Nc1cccc2c1CCCC2` are 0.972 and 2.85% (inactive).
On the same counts, the results for `COc1ccc(C2C(C(=O)N3CCN(c4ccccc4F)CC3)c3ccccc3C(=O)N2C)cc1` (centres undefined) are 1.09 and -9.15% (inactive).
On the same counts, the results for `Cc1cccc(NC(=S)NC(C)CCc2ccccc2)c1` (centres undefined) are 1.15 and -14.6% (inactive).
For `Cn1cc(NC(=O)Nc2ccc(C(F)(F)F)cc2)c(C(F)(F)F)n1`, the activation factor came out at 1.86 and the activity change, negative = activation was -86.1% (inactive).
On the same counts, the results for `O=C(CCS(=O)(=O)c1cccc2nonc12)NC1CCCCCC1` are 1.11 and -10.6% (inactive).
On the same counts, the results for `COc1ccc(NC(=O)NCc2ccncc2)cc1` are 1.01 and -0.85% (inactive).
On the same counts, the results for `Cc1nc(CC(=O)Nc2nc(-c3ccccc3)cs2)cs1` are 0.961 and 3.9% (inactive).
Turning to `O=C(CN1C(=O)C2CC=CCC2C1=O)Nc1ccc(S(=O)(=O)NC2=NCCCCC2)cc1` (centres undefined), the activation factor is 0.903 and the activity change, negative = activation is 9.65% (inactive).
On the same counts, the results for `O=C(Nc1ccc2c(c1)N(Cc1ccccc1)C(=O)c1ccccc1S2)NC1CC1` are 2.45 and -145% (active).
Consider `Cc1ccc(-c2nnn(CC(=O)NC3CCN(Cc4ccccc4)CC3)n2)cc1`, for which the activation factor was found to be 1.04 and the activity change, negative = activation was -4.25% (inactive).
On the same counts, the results for `COc1ccc(CNC(=O)Cn2cnc3c(NCc4ccccc4)ncnc32)cc1` are 1.01 and -0.55% (inactive).
On the same counts, the results for `CCOC(=O)Cn1c(=O)c(-c2ccccc2NCc2ccccc2)nc2ccccc21` are 0.764 and 23.5% (inactive).
On the same counts, the results for `COc1ccc(C2CC(c3cccc(F)c3)=NN2c2ccc(S(N)(=O)=O)cc2)cc1` (centres undefined) are 1.67 and -67.2% (inactive).
As for `O=C(CSc1nnc(C2CC2)n1Cc1ccccc1)NCc1ccccc1`, the activation factor worked out at 1.05 and the activity change, negative = activation is -5% (inactive).
On the same counts, the results for `C#CCOCCOCCOCCNc1nc(N2CCN(C(=O)CCCCCCCCCCNC(=O)[C@H]([C@@H](C)CC)n3cc(CCCCN=C(N)N)nn3)CC2)nc(N2CCN(C(=O)CCCCCCCCCCNC(=O)[C@H](CO)n3cc(CCCCCN)nn3)CC2)n1` are 6.62 and -562% (active).
On to `CCOc1ccc(NC(=O)Nc2cc(OCC(F)(F)F)cc(OCC(F)(F)F)c2)cc1`, for which the activation factor is 2.08 and the activity change, negative = activation was -108% (active).
On the same counts, the results for `CCOC(=O)c1c(C)[nH]c(C)c1C(=O)CSc1nnc(-c2ccco2)n1Cc1ccccc1` are 1.03 and -3.25% (inactive).
On the same counts, the results for `Cn1ncc(Cl)c1C(=O)Nc1cccc(Cl)c1` are 1.01 and -1.1% (inactive).
On the same counts, the results for `CCn1nnnc1SCC(=O)c1cccc(OC)c1` are 0.96 and 4.05% (inactive).
